Test results reported in PubChem BioAssay (NCATS).
Results filed as inconclusive are left out. The source made the active and inactive calls. The call rests on the fitted dose curve; in most records, active means well fitted cell-killing curve with a large enough effect; inconclusive means small, poorly fitted or top-dose-only effect, or effect the other way; inactive means flat fitted curve, though single readings scatter.

How the values were obtained:
Experiment in all cases: Primary qHTS to identify gynecologic anti-cancer compounds using libraries of approved drugs and bioactive compounds (AID 1345084); further: nearly all actives have a fitted effect of over 55% in size
Conditions in all cases: Gynecologic cancer cell panel viability, ATPlite luminescence, 48 h; series mostly up to 57.5 µM
JEG-3 = tested on: JEG-3
Outline: (§1)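 Five-point cytotoxicity, 48 h drug exposure at 37 C, 5% CO2, on cells seeded 16 h beforehand. ATP content read by ATPlite luminescence.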

OV90 = tested on: OV90
Outline: as §1

PA-1 = tested on: PA-1
Outline: as §1

SKOV3 = tested on: SKOV3
Outline: as §1

Tov-21-G = tested on: Tov-21-G
Outline: as §1

Tov112D = tested on: Tov112D
Outline: as §1
On the % scale 0 is the no-effect control and ±100 the full control effect.

CC1=CC2/C=C(\C)CC[C@@H](O)[C@@H](O)[C@@H]3O[C@@H]3C(=O)[C@]23C(=O)N[C@@H](CC(C)C)[C@@H]3[C@@H]1C (stereo partly specified)
inactive: Potency (JEG-3) | Potency (OV90) | Potency (PA-1) | Potency (SKOV3) | Potency (Tov-21-G) | Potency (Tov112D)

O=C(OC[C@@]1(O)CO[C@@H](O[C@H]2[C@H](Oc3ccc(O)cc3)O[C@H](CO)[C@@H](O)[C@@H]2O)[C@@H]1O)c1ccc(O)cc1
inactive: Potency (JEG-3) | Potency (OV90) | Potency (PA-1) | Potency (SKOV3) | Potency (Tov-21-G) | Potency (Tov112D)

CC12CCC(C(OC3OC(COC4OCC(O)(CO)C4O)C(O)C(O)C3O)C1)C(C)(C)O2 (stereo unspecified)
inactive: Potency (JEG-3) | Potency (OV90) | Potency (PA-1) | Potency (SKOV3) | Potency (Tov-21-G) | Potency (Tov112D)

C[C@@H]1CN(Cc2ncccn2)C[C@H]1c1nc2c(cnn2C2CCOCC2)c(=O)[nH]1
inactive: Potency (JEG-3) | Potency (OV90) | Potency (PA-1) | Potency (SKOV3) | Potency (Tov-21-G) | Potency (Tov112D)

CC1=CC(=O)[C@H]2C(C)(C)CCC[C@]2(C)[C@@]1(O)CO
inactive: Potency (JEG-3) | Potency (OV90) | Potency (PA-1) | Potency (SKOV3) | Potency (Tov-21-G) | Potency (Tov112D)

CN(C)CCn1cc(S(=O)(=O)c2cccc(F)c2)c2cccnc21
inactive: Potency (JEG-3) | Potency (OV90) | Potency (PA-1) | Potency (SKOV3) | Potency (Tov-21-G) | Potency (Tov112D)

CNS(=O)(=O)CC1CCC(N(C)c2ncnc3[nH]ccc23)CC1 (stereo unspecified)
inactive: Potency (JEG-3) | Potency (OV90) | Potency (PA-1) | Potency (SKOV3) | Potency (Tov-21-G) | Potency (Tov112D)

CC(=O)c1cc2c(cc1O)OC(C)(C)C=C2
inactive: Potency (JEG-3) | Potency (OV90) | Potency (PA-1) | Potency (SKOV3) | Potency (Tov-21-G) | Potency (Tov112D)

C=CC(C)(CC/C=C(\C)C(=O)OC)OC1OC(COC(=O)CC(C)(O)CC(=O)O)C(OC2OC(CO)C(O)C(O)C2O)C(O)C1O (stereo unspecified)
inactive: Potency (JEG-3) | Potency (OV90) | Potency (PA-1) | Potency (SKOV3) | Potency (Tov-21-G) | Potency (Tov112D)

COc1cc(C(=O)OC[C@@]2(O)CO[C@@H](O[C@H]3[C@H](Oc4ccc(C(=O)O)cc4OC)O[C@H](CO)[C@@H](O)[C@@H]3O)[C@@H]2O)ccc1O
inactive: Potency (JEG-3) | Potency (OV90) | Potency (PA-1) | Potency (SKOV3) | Potency (Tov-21-G) | Potency (Tov112D)

CC1(C)CCC(C)(C)c2cc(C3(c4ccc(C(=O)O)cc4)OCCO3)ccc21
inactive: Potency (JEG-3) | Potency (OV90) | Potency (PA-1) | Potency (SKOV3) | Potency (Tov-21-G) | Potency (Tov112D)

CC1=C(C)C(=O)OC(C(C)C2CCC3C4CC=C5CC(OC6OC(COC7OC(CO)C(O)C(O)C7O)C(O)C(O)C6O)CC(O)C5(C)C4CCC23C)C1 (stereo unspecified)
inactive: Potency (JEG-3) | Potency (OV90) | Potency (PA-1) | Potency (SKOV3) | Potency (Tov-21-G) | Potency (Tov112D)

O=C1NC(Cc2ccccc2)C(=O)N2CCCC12 (stereo unspecified)
inactive: Potency (JEG-3) | Potency (OV90) | Potency (PA-1) | Potency (SKOV3) | Potency (Tov-21-G) | Potency (Tov112D)

COC(=O)CC(O)C1OC(c2ccccc2)C(O)C1O (stereo unspecified)
inactive: Potency (JEG-3) | Potency (OV90) | Potency (PA-1) | Potency (SKOV3) | Potency (Tov-21-G) | Potency (Tov112D)

Cc1nc2ccc(Oc3ccc(F)cc3)cc2c(=O)n1C[C@H]1CCCN(C(C)C)C1
inactive: Potency (JEG-3) | Potency (OV90) | Potency (PA-1) | Potency (SKOV3) | Potency (Tov-21-G) | Potency (Tov112D)

CC1=C2C(O)C(=O)OC(c3ccoc3)C2(C)CCC1O (stereo unspecified)
inactive: Potency (JEG-3) | Potency (OV90) | Potency (PA-1) | Potency (SKOV3) | Potency (Tov-21-G) | Potency (Tov112D)

O=C(CCCCN1CCOCC1)Nc1ccc(-c2cccnc2)cc1
inactive: Potency (JEG-3) | Potency (OV90) | Potency (PA-1) | Potency (SKOV3) | Potency (Tov-21-G) | Potency (Tov112D)

C/C(=C\CCC(C)CCO)C(=O)O[C@@H]1[C@@H](O)[C@H](OC2OC=C(C(=O)O)C3CCC(C)(O)C23)O[C@H](CO)[C@H]1O (stereo partly specified)
inactive: Potency (JEG-3) | Potency (OV90) | Potency (PA-1) | Potency (SKOV3) | Potency (Tov-21-G) | Potency (Tov112D)

COc1c2c(c(C)c3c1C(=O)OC3)OC1(C)CC(O)C34OC(OC)(OC3(C)C)C(O)CC4(C)C1C2 (stereo unspecified)
inactive: Potency (JEG-3) | Potency (OV90) | Potency (PA-1) | Potency (SKOV3) | Potency (Tov-21-G) | Potency (Tov112D)

CC1(C)CC[C@]2(C(=O)O[C@@H]3O[C@H](CO[C@@H]4O[C@H](CO)[C@@H](O)[C@H](O)[C@H]4O[C@@H]4O[C@H](CO)[C@H](O)[C@H](O)[C@H]4O)[C@@H](O)[C@H](O[C@@H]4O[C@H](CO)[C@@H](O)[C@H](O)[C@H]4O)[C@H]3O)CC[C@]3(C)C(=CCC4[C@@]5(C)CC[C@H](O[C@@H]6OC[C@@H](O)[C@H](O)[C@H]6O)[C@@](C)(C(=O)O)C5CC[C@]43C)[C@@H]2C1 (stereo partly specified)
inactive: activity change, negative = cytotoxicity (JEG-3) -2.73% [at 6.55 µM] | activity change, negative = cytotoxicity (OV90) 3.06% [at 6.55 µM] | activity change, negative = cytotoxicity (PA-1) -1.12% [at 6.55 µM] | activity change, negative = cytotoxicity (SKOV3) 19.9% [at 6.55 µM] | activity change, negative = cytotoxicity (Tov-21-G) 4.04% [at 6.55 µM] | activity change, negative = cytotoxicity (Tov112D) 5.73% [at 6.55 µM]

COC(=O)c1cc(OC)c(O[C@@H]2O[C@@H](C)[C@H](O)[C@@H](O)[C@H]2O)c(OC)c1
inactive: Potency (JEG-3) | Potency (OV90) | Potency (PA-1) | Potency (SKOV3) | Potency (Tov-21-G) | Potency (Tov112D)
